Bioassay records deposited in PubChem BioAssay by The Scripps Research Institute Molecular Screening Center.
TbREL1 primary: TbREL1 RNA ligase inhibitors, primary screen, biochemical, FRET fluorescence; RNA-editing ligase 1, mitochondrial (Trypanosoma brucei brucei), P86926; TbREL1 RNA ligation; inhibition, % at 9.66 µM; actives 0.49% (n = 89,000);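 active = inhibition above the mean inhibition across all screened compounds plus 3 SD, cut at about 11% in these data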;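 note: 0% = plate median of test wells and 100% = NSC42067 control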
Target sequence (P86926 whole entry, looked up): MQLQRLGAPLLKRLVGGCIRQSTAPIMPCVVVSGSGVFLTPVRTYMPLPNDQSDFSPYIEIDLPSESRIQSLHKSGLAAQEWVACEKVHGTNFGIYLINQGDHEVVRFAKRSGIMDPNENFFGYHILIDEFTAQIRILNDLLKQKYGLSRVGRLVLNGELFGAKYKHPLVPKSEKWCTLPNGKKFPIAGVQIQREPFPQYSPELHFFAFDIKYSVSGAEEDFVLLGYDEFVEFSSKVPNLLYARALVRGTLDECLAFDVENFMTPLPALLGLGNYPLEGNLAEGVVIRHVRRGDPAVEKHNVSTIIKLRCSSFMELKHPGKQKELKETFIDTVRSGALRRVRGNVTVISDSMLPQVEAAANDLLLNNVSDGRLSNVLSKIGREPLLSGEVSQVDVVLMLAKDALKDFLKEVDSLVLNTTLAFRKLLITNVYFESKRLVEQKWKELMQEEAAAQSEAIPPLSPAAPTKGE
TbREL1 confirm: TbREL1 RNA ligase inhibitors, confirmation, biochemical, FRET fluorescence, triplicate. shares compounds with TbREL1 primary. TbREL1 RNA ligation. inhibition, % at 9.66 µM. actives 37% (n = 390);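 active = mean inhibition across replicates above a set limit taken from the earlier primary screen, cut at about 11% in these data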;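 note: 0% = REL1 with substrate and DMSO and 100% = REL1 plus control inhibitor NSC42067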
* hit, by the source's call. Shown is part of a subset that was picked to be rich in hits.

SMILES | TbREL1 primary | others
Nn1c(SCC(=O)Nc2ccc(OCc3ccccc3)cc2)nnc1-c1cc(-c2ccc(F)cc2)n[nH]1 | 8
Cc1cn(CC(=O)N[C@H](C)c2cccc3ccccc23)c(=O)[nH]c1=O | -1
COC(=O)C1=C(C)N(CCCC(=O)O)C(=O)NC1c1ccc2c(c1)OCO2 (centres undefined) | 2
COc1ccccc1-c1ccc2c(c1)C(C)(Cc1cc(Cl)ccc1C(F)(F)F)C(=O)N2 (centres undefined) | 17* | TbREL1 confirm=7
COc1cc2c(cc1NC(=O)CSc1nnc(-c3ccccn3)n1-c1ccccc1)oc1ccccc12 | 8
CCN(CC)C(=O)c1ccc2c(c1)NC(=O)C(C)(C)O2 | 2
COc1cc(NC(=O)C2CCCN(S(=O)(=O)c3cccc4cccnc34)C2)cc(OC)c1 (centres undefined) | -2
CCOC(=O)C1=C(C)N(C)C(=O)NC1c1cccc([N+](=O)[O-])c1 (centres undefined) | -1
CN(Cc1ccccc1F)C(=O)C1C2C=CC3(CN(Cc4ccccc4)C(=O)C13)O2 (centres undefined) | -1
C=CCN=C1NC(c2ccc(F)cc2)C(C(=O)OC)=C(C)N1Cc1ccccc1C(F)(F)F (centres undefined) | 14* | TbREL1 confirm=14*
Nc1ccc2nc(-c3ccc(N)c(Cl)c3)[nH]c2c1 | 13* | TbREL1 confirm=6
COc1ccc(-n2c(SCC(=O)Nc3cccc4ccccc34)nnc2-c2ccco2)cc1 | -1
O=C(O)c1cc(C(=O)O)c(-c2ccccc2)c(C(=O)O)c1 | 0
Cc1cccc(NC(=O)N2CCC(N(C)CCC(C)C)CC2)c1 | 0
c1ccc(-c2c(-c3ccccc3)n(Cc3ccco3)c3ncnc(NCCCn4ccnc4)c23)cc1 | -2
Cc1ccc(N(C)S(=O)(=O)c2c[nH]c3ccc([N+](=O)[O-])cc23)cc1 | 14* | TbREL1 confirm=9
CCOc1ccc(NC(=O)CSc2nncc(=O)n2N)cc1 | 11* | TbREL1 confirm=1
CC(=O)N1CCCN(S(=O)(=O)c2ccc3c(c2)oc(=O)n3C)CC1 | 1
CCCC1CCC2(CC1)CCC2OC(=S)Nc1cccc(C(F)(F)F)c1 (centres undefined) | 10
C[C@H]1CCC[C@@H](O)CC(=O)c2c(O)cc(O)cc2CC(=O)O1 | 0
COc1ccc(N2CCCN(CC(=O)Nc3ccccc3C)CC2)cc1 | -9
CCCCN1C[C@@H]2CSCCS(=O)(=O)N2C1=O | 7
Cc1cccc(C(=O)N[C@H]2CC[C@@]34CCCN3C(=O)CCC[C@H]4[C@H]2C)c1 | 5
Cn1cccc1C(=O)N1CCN(S(=O)(=O)c2ccc(Cl)s2)CC1 | -3
CC(C)C[C@H]1CNC(=S)N1CC1CCCN1C[C@H](CC(C)C)N1C[C@H](Cc2ccccc2)N(CC2CCCCCC2)C1=S (some centres undefined) | -4
SMILES | TbREL1 primary | others
Cc1ccc(-n2c(SCc3c(Cl)cccc3Cl)nnc2-c2ccco2)cc1 | -1
CCOC(=O)Cn1c(=NC(=O)CC)sc2c(C)cc(C)cc21 | -1
O=C(Nc1cc(Cl)ccc1F)C1CCCN1S(=O)(=O)c1cccc2cccnc12 (centres undefined) | 2
O=C(O[C@H]1CC[C@@]23CCCN2C(=O)CCC[C@H]3C1)N1CCOCC1 | 14* | TbREL1 confirm=0
CCCCNCc1cc(Br)c(OCC(=O)NCc2ccccc2)c(OC)c1 | 3
C=CCN1C(=O)[C@H](CC(=O)N2CCCC2)[C@@]2(C(=O)OCC)CCCC=C12 | 2
Cc1ccc(-n2c(Cc3cccs3)nnc2SCC(=O)Nc2ccc(OCc3ccccc3)cc2)cc1 | 2
COC(=O)C1=C(C)N(Cc2ccccc2C(F)(F)F)C(=NCc2ccc(OC)cc2)NC1c1cccc(F)c1 (centres undefined) | 14* | TbREL1 confirm=19*
CCC[C@H]1[C@@H](OC(=O)NCCc2ccccc2)CC[C@@]23CCCN2C(=O)CCC[C@@H]13 | 9
CCC[C@H]1[C@@H](N)CC[C@@]23CCCN2C(=O)CCC[C@@H]13 | 4
O=C1C(=O)N(Cc2ccc(-c3ccc(Cl)nc3)cc2)c2ccc(OC(F)(F)F)cc21 | 3
Cc1cc(Cl)c(OCCCNCc2ccccc2)c(Br)c1 | 12* | TbREL1 confirm=11*
O=C(CSc1nnc(-c2ccccc2)n1-c1ccc(Cl)cc1)Nc1cccc2ccccc12 | 1
CCC(C)NC(=O)C1CCN(S(=O)(=O)c2cccnc2)CC1 (centres undefined) | 2
COc1ccc(-c2noc(CNC(=O)c3ccoc3C)n2)cc1 | 15* | TbREL1 confirm=2
CCN=C1S/C(=C/c2cc(C)n(-c3ccc(Cl)cc3F)c2C)C(=O)N1CC | 4
O=[N+]([O-])c1ccc(N2CCCC2)cc1NC1CC1 | 0
N=C1S/C(=C\c2ccc(-c3ccccc3C(=O)O)o2)C(=O)N1c1ccc2c(c1)OCO2 | 2
O=C(OCc1cn(Cc2cccc(F)c2F)nn1)N1CCOCC1 | 6
O=S1(=O)CCOCC(CO)N1Cc1cccc(Br)c1 (centres undefined) | 9
Oc1ccc(Cl)c2cccnc12 | 1
CN(C)C(=O)COc1ccc(C(=O)/C=C/c2cccnc2)cc1 | 8
O=C(/C=C/c1ccco1)Oc1cc(Br)cc(/C=N/NC(=O)c2ccccc2O)c1 | 0
COCCN(C(=O)COC(=O)C1=COCCO1)c1c(N)n(Cc2ccccc2)c(=O)[nH]c1=O | 1
CCOc1ccc(NC(=O)c2cc(-c3ccc(Cl)cc3)nc3ccccc23)cc1 | 6
SMILES | TbREL1 primary | others
Cc1cc(NC(=O)Nc2cccc(F)c2)n(-c2ccccc2)n1 | 4
C=C1CCC2C(C)(C)CCC[C@]2(C)[C@H]1CC1=C(O)C(=O)C(CO)=CC1=O (some centres undefined) | -2
CCn1c(COc2ccc(C)cc2)nnc1SCC(=O)Nc1ccc(Oc2ccccc2)cc1 | 1
Cc1cccc(C(=O)Oc2ccc(/C=N/NC(=O)c3ccc(O)cc3)cc2)c1 | -4
O=C(NCc1ccccc1)OC1CCC12CCC(c1ccccc1)CC2 (centres undefined) | -2
CN1CCCCC(NC(=O)c2ccccc2)C1=O (centres undefined) | -1
CCN(CC)C(=O)CSc1nnc(-c2ccccn2)n1C | 1
COC(=O)CC1CCc2cc(C)cc(C(=O)CC(C)C)c2O1 (centres undefined) | -1
CC(NCc1ccco1)C(=O)N1CCCC1 (centres undefined) | 0
COc1ccc(-c2oc3ncnc(N)c3c2-c2ccccc2)cc1 | 4
Cc1ccc(-c2cc(C(=O)NN=C/C=C/c3ccco3)[nH]n2)cc1C | -2
Nc1ccc(Br)c[n+]1Cc1cccc2cccnc12 | 12* | TbREL1 confirm=8
Cc1ccc(C(=O)N/C(=C\c2ccc(-c3cccc([N+](=O)[O-])c3)o2)C(=O)NC(C)(C)C)cc1 | -2
O=C(O)c1ccccc1-c1ccc(C=c2sc3nc4cc(Br)cnc4n3c2=O)o1 | 45* | TbREL1 confirm=48*
COC(=O)[C@]12C[C@H](CC(=O)N3CCCCC3)C(=O)N(CCc3ccc(OC)c(OC)c3)C1=C[C@H](C(C)C)O[C@@H]2C1CC1 | -1
CC1=C(C(=O)N(C(C)C)C(C)C)CC(CC(=O)NCCCN(C)C)C(=O)N1Cc1ccc(C(C)(C)C)cc1 (centres undefined) | 17* | TbREL1 confirm=11
O=S(=O)(c1cccs1)N1CCN(c2cccc(Cl)c2)CC1 | 3
CCOC(=O)c1c(C)n(C)c2ccc(OCC(N)=O)cc12 | 6
COC(=O)C1=C(C)N(Cc2cccc(C(F)(F)F)c2)C(=NCc2ccc(C(F)(F)F)cc2)NC1c1ccccc1C(F)(F)F (centres undefined) | 18* | TbREL1 confirm=22*
Cc1cc(C)cc(NC(=O)O[C@@H]2CC[C@@]34CCCN3C(=O)CCC[C@H]4C2)c1 | -7
